This is part of a sample that, as a whole, favours compounds with a hit. Of some 79,000 tested, about 15% had one in any assay. The source made the active and inactive calls. Rule as the data show it: active = growth inhibition above about 70%; inactive = the rest. *1 amine or outer side, *2 acyl side, *3 side chain or, on linkers, in order; H or OH if unused. Where a SMILES comes first, the peptide text is derived from it. [ ]: non-standard residue; d: D form. The star is where a group is joined. X17 = CC(=O)N(C)SCC(N[*:1])C(=O)[*:2]; Fmoc = O=C(OCC1c2ccccc2-c2ccccc21)*; For = O=C*

A short description of this assay: NCI Yeast Anticancer Drug Screen. Data for the bub3 strain (AID 167). The note with it: S. cerevisiae bub3 mutant strain, at 50.0 µM, stronger effect = higher value. A digest of the protocol:
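Readout: yeast growth inhibition, expressed relative to vehicle-only wells. The test organism is a mutant strain from a panel with lesions in DNA repair or checkpoint genes.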
Take `O=[N+]([O-])c1ccc(Oc2cccc3ccccc23)c([N+](=O)[O-])c1`: the growth inhibition was 29.1% (inactive).
In the case of `COC(=O)c1cc2cccn2cn1`, the growth inhibition was -27.9% (inactive).
Next, `CCOC(=O)Nc1cc(Cl)c2nnn(C(=O)OCC)c2n1`: 96.7% (active); `Cc1ccc(S(=O)(=O)N(CCO)CCCO)cc1`: -35.3% (inactive).
As to `O=C(O)C=C1CCCCC1`, the growth inhibition is 11.9% (inactive).
As for `N#Cc1nc[nH]c1C(N)=O`, the growth inhibition was 11% (inactive).
Next, `CCc1cc(O)c([N+](=O)[O-])cc1[N+](=O)[O-]`: -17.2% (inactive); `O=C(O)c1c(CN2CCOCC2)c(O)c(O)c(O)c1CN1CCOCC1`: 1.3% (inactive); `N#CC(/C(=N\NC(N)=S)C(=O)NC1C2CC3CC(C2)CC1C3)c1ccc(Cl)cc1` (stereo not drawn): 15.4% (inactive).
Next, `CCC(=O)Nc1ncnc2ncn(C(=O)CC)c12`: -45.1% (inactive); `CC(=O)N(C)SCC(NC(=O)C(Cc1ccccc1)NC(=O)OCC1c2ccccc2-c2ccccc21)C(=O)NC(Cc1ccccc1)C(=O)NC(Cc1cn(C=O)c2ccccc12)C(=O)NC(CCCCNC(=O)OCC1c2ccccc2-c2ccccc21)C(=O)NC(C(=O)NC(CSN(C)C(C)=O)C(=O)NC(C(N)=O)C(C)O)C(C)O` (stereo not drawn) (Fmoc-F[X17]FW(For)K(Fmoc)T[X17]T-NH2; configuration not given here): 82.2% (active).
With `CCC1(C)NN=C2C(=CC=C3NNC(C)(CC)N32)n2cccc21` (stereo not drawn), the growth inhibition is -2.65% (inactive).
The figure for `CC(=O)[CH-]C(=O)c1ccccc1.CC(=O)[CH-]C(=O)c1ccccc1.CC(C)CCCC(C)[C@H]1CCC2[C@@H]3CC=C4C[C@@H]([O-])CC[C@]4(C)C3CC[C@@]21C.CC[O-].[Ti+4]` (stereo partly drawn) is 23.2% (inactive).

Values taken from PubChem BioAssay (NCI).
